PINK1 modulator = PINK1 expression modulation | PINK1 immunofluorescence, high-content cytometry, 24 h | 410,000 compounds, 0.2% hits | Potency, µM (doses to about 76.6 µM), usual class: activators; active = well fitted activation curve with a large enough effect; inconclusive = small, poorly fitted or top-dose-only effect; cell line not stated here; note: nearly all actives have a fitted effect of over 65% in size
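Fluorescence from anti-PINK1 antibody, together with nuclear and cell stains, was scanned on a laser-scanning cytometer. Before staining, stable-line cells were incubated 24 hours with compounds at 5 concentrations; primary antibody 12 h at 10 degrees C.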
KB-V1 cytotox = kills drug-selected multidrug resistant KB-V1 cells | KB-V1 MDR cells viability, CellTiter-Glo, 72 h | Potency, µM (series often up to 46.1 µM), hits mostly cytotoxic | 400,000 compounds, 3.4% hits | AID 1347076; note: nearly all actives have a fitted effect of over 60% in size
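In this primary screen, KB-V1 cells overexpressing P-gp are incubated with library compounds (lowest to highest concentration) for 72 h at 37 degrees C before a luminescent ATP viability read.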
SW480 rereplic = induces DNA re-replication in SW480 colon adenocarcinoma cells; AID 624297; Potency, µM (doses to about 46.1 µM), hits mostly activators; 340,000 compounds, 1.8% hits; SW480 DNA re-replication, Hoechst DNA content imaging, 48 h; note: nearly all actives have a fitted effect of over 55% in size
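Cells (250 per well) received 23 nL compound or DMSO by pin tool and were kept 48 hr at 37 C, 5% CO2. Nuclei were then stained with Hoechst for 40 min and scanned for DNA content.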
MCF10A rereplic = induces DNA re-replication in MCF 10a normal breast cells | 350,000 compounds, 2.9% hits | AID 624296 | MCF 10A DNA re-replication, Hoechst nuclear intensity, 48 h | Potency, µM (series often up to 46.1 µM), hits mostly activators; note: nearly all actives have a fitted effect of over 50% in size
ALOX12 inh = inhibitors of human 12S-lipoxygenase ALOX12 | P18054 | purified 12hLO, xylenol orange hydroperoxide absorbance | Potency, µM (series often up to 108 µM), most hits filed as inhibitors | 580,000 compounds, 1.1% hits
Target sequence (P18054 whole entry, looked up): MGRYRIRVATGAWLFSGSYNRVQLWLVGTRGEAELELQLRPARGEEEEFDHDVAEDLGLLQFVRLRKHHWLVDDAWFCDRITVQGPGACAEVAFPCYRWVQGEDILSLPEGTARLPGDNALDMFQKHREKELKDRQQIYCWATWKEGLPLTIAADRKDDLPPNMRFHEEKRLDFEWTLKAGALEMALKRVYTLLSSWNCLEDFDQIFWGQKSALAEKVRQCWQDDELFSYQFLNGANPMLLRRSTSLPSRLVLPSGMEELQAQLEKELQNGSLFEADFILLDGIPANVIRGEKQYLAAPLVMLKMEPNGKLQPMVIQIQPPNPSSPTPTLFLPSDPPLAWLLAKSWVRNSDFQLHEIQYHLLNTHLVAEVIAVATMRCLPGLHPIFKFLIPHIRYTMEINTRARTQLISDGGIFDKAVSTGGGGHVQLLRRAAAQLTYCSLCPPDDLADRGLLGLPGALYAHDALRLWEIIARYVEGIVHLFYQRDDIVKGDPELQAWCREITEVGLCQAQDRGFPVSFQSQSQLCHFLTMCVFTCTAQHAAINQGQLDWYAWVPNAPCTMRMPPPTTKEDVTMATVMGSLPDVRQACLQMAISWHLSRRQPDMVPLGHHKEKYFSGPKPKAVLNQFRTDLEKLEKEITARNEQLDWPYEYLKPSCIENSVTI
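Purified human 12hLO at 150 nM in 25 mM Hepes, 0.01% Triton X-100, pH 7.0, preincubated 15 min at room temperature with compound. Reaction started with 40 uM arachidonic acid, 30 min at room temperature. Hydroperoxide measured by Fe-xylenol orange, 573/405 nm absorbance ratio.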
KB-3-1 cytotox = KB-3-1 parental cell cytotoxicity; KB-3-1 viability, CellTiter-Glo ATP luminescence, 72 h; Potency, µM (doses to about 46.1 µM), actives largely listed as cytotoxic; 400,000 compounds, 1.4% hits; note: nearly all actives have a fitted effect of over 60% in size
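Cells are dispensed, compounds pinned in, plates held at 37 °C for 72 h, then CellTiter-Glo is added and luminescence read after 10 minutes. Cell line: parental KB-3-1 in phenol-red-free DMEM, 10% FBS.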
A number is an active result; n = inactive; u = inconclusive; x = not tested or not shown; [ ] = dose if it differs, or a comment. Shown are actives, neighbours in structure and some others; about 5.8% of the full set was active somewhere. Unless noted, calls come from the whole dose curve; as a rule, active = well fitted curve in the direction sought with a large enough effect; inconclusive = small, poorly fitted or top-dose-only effect, or another doubt; inactive = no such curve, though single readings can be large; an effect the other way counts as inactive or inconclusive.

SMILES	PINK1 modulator	KB-V1 cytotox	SW480 rereplic	MCF10A rereplic	ALOX12 inh	KB-3-1 cytotox
CCc1c(C)sc(NC(=O)c2c(F)cccc2F)c1C#N	x	x	x	x	n	x
COc1cc(CSc2nnnn2-c2ccc(C)cc2)cc(OC)c1OC	x	2.06µM	n	n	n	10.3µM
OC(CN1CCN(c2ccccc2Cl)CC1)c1ccccc1 (centres undefined)	n	n	23µM	u	n	u
CCN(CC)c1cc(C)c2cc(NC(=O)c3ccc(F)cc3Cl)ccc2n1	n	n	x	x	n	u
Cc1c(C(=O)Nc2nnc(C(C)C)s2)nnn1-c1ccccc1	x	x	x	x	n	x
Cc1ccc(S(=O)(=O)Nc2c(O)ccc3ccccc23)cc1	n	n	n	u	x	n
COc1cccc(C2=CC(c3cc(Br)ccc3F)n3nnnc3N2)c1 (centres undefined)	n	n	x	x	n	13µM
CCc1ccc(OCc2n[nH]c(=S)n2C(C)CCCC(C)C)cc1 (centres undefined)	n	n	n	13µM	35µM	n
CN1CCCCC12Cc1ccccc1CN(C(=O)c1ccccc1)C2 (centres undefined)	x	x	x	x	n[6.33 µM]	x
Cc1onc(-c2c(F)cccc2Cl)c1C(=O)NCCc1ccncc1	n	n	n	n	n	n
CCCCCN(C(=O)CCC(=O)OCc1cc(C)ccc1C)c1c(N)n(CCCC)c(=O)[nH]c1=O	n	n	n	n	x	n
COc1ccc2c(c1)-c1c(ssc1=S)C(C)(C)N2C(=O)CSC1=NCCS1	n	n	n	n	n	n
CN(C)C[C@@H]1CN(c2ncccn2)C[C@H]1NC(=O)c1nn(C)c2ccccc12	x	x	x	x	n	x
CCn1c2ccccc2c2nc3cc(OC)c(OC)cc3nc21	n	2.1µM	18µM	2.9µM	u	u
O=C(N/N=C/c1ccc(O)cc1O)c1ccc(NC(=O)C2CCCCC2)cc1	n	n	16µM	u	n	u
FC(F)(F)c1cccc(-n2c(Cn3nnc4ccccc43)n[nH]c2=S)c1	n	n	2.59µM	n	n	n
O=c1oc2c(-c3cccc(F)c3)cc(O)cc2s1	n	n	u	u	35.5µM	n
O=C(NCCc1ccccc1)c1ccc2c(c1)N(Cc1ccc(Cl)cc1)C(=O)CS2	n	n	x	x	n	23.1µM
CCN(CC)c1ccc(-c2n[nH]c(=S)n2-c2ccccc2)cc1	n	23.1µM	u	u	u	13µM
O=C(/C=C/c1ccc(F)cc1)c1ccccc1Br	n	u	x	u	n	23.1µM
CCOc1cccc2sc(Nc3nc4ccc(NC(C)=O)cc4s3)nc12	n	u	4.1µM	3.7µM	n	12µM
CCCCC(=O)Nc1cccc(NC(=O)c2ccc3c(c2)OCO3)c1	n	13µM	n	n	u	n
COc1ccc(NC(=O)Cn2nnc(-c3ccccc3NS(=O)(=O)c3ccccc3)n2)cc1	n	2.9µM	n	n	x	23µM
O=C(NC1CCC(C(F)(F)F)CC1)C1CCCO1 (centres undefined)	x	x	x	x	n	x
O=C(c1ccccn1)N1CCCCCC1CN1CCCC1 (centres undefined)	x	x	x	x	n	x
SMILES	PINK1 modulator	KB-V1 cytotox	SW480 rereplic	MCF10A rereplic	ALOX12 inh	KB-3-1 cytotox
O=C(CN(C(=O)c1ccc(Cl)cc1)C1CCCCC1)Nc1ccc(Cl)c([N+](=O)[O-])c1	u	15µM	u	n	n	n
COc1cccc(N2C(=O)NC(=NC3CCCC3)C23CCN(Cc2cccnc2)C3)c1 (centres undefined)	x	x	x	x	n[6.33 µM]	x
CC(=O)OCCCNc1cc(Sc2ccc(Cl)cc2)c2nonc2c1[N+](=O)[O-]	n	n	x	4.6µM	u	n
COc1ccc(Cc2n[nH]c(=S)n2NC(=O)Nc2ccc(Cl)c(Cl)c2)cc1	40µM	n	n	n	u	n
COc1ccc2oc(=O)c(C(=O)Nc3ccccc3OC)cc2c1	x	x	x	x	n	x
O=C(c1cnn(-c2ccc(F)cc2)c1-n1cccc1)N1CCN(c2ccccc2)CC1	n	23µM	x	x	n	u
Cc1cc(N2C(=O)C(O)=C(C(=O)c3cc4ccccc4o3)C2c2cccc(Cl)c2)no1 (centres undefined)	n	n	u	u	u	n
COc1ccc(-n2c(O)c(C=Nc3ccccc3)c3ccccc3c2=O)cc1	n	n	u	u	n	u
CCOc1ccc(C(CCc2ccccc2)NC(=O)c2ccccc2)cc1OCC (centres undefined)	n	9.2µM	n	n	n	n
